IkB signaling: inhibitors of IkB signaling in ABC-DLBCL cells | ABC-DLBCL IkBa-CBG/CBR dual luciferase ratio, 4 h; response scale: scaled: untreated 0%, proteasome inhibitor 100% | Potency, µM (top dose mostly 57.1 µM), inactives show top-dose IkBa stabilization activation | 110,000 tested, 0.04% active | AID 445; active means well fitted curve in the direction sought with a large enough effect in the signal ratio, not every such curve was filed as active; inconclusive means small, poorly fitted or top-dose-only effect, or a change in a side signal; the % refers to the signal ratio;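 further: the direction sought is a rising ratio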
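Curves were fitted separately to fusion (green), unfused (red) and ratio luminescence, then classed by r2, magnitude and activity. Cells: OCI-Ly3, 4 h compound plus doxycycline at 37C; 10 uM MG-132 defined full response.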
p53ts 32C kill: p53ts cell cytotoxicity, permissive temperature; H1299-p53A138V at 32C, ATP luminescence viability, 24 h; Potency, µM (highest dose often 46.1 µM), inactives show at the highest dose activity change, negative = cytotoxicity, hits mostly cytotoxic; 130,000 tested, 0.93% active;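 further: 0% = DMSO and -100% = full killing by reference compound; nearly all actives have a fitted effect of over 55% in size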
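H1299-p53 A138V cells (temperature-sensitive p53) exposed 24 h to up to 46 uM compound at 32C, where p53 is wild-type in conformation. Viability read as ATP luminescence and normalised to DMSO and 100 uM tamoxifen. AC50 fitted with the Hill equation.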
Caspase-7 inhib: caspase-7 (human) inhibition, allosteric or competitive. recombinant caspase-7, Ac-DEVD-AFC fluorescence rate. Potency, µM (series often up to 57.5 µM), for inactives: at the top dose activity change, negative = inhibition, most hits filed as inhibitors. 75,000 tested, 0.02% active. AID 889; active means well fitted inhibition curve with a large enough effect in the main read-out, with a control signal flat, not every such curve was filed as active; inconclusive means small, poorly fitted or top-dose-only effect, or a change in a side signal; further: % of control where 0% means no effect
p53ts 39C tox: kills p53ts cells at the nonpermissive temperature. H1299-p53A138V viability at 39C, ATP luminescence, 24 h. Potency, µM (top dose mostly 46.1 µM), for the others: at the top dose activity change, negative = cell killing, most hits filed as cytotoxic. 130,000 tested, 1.5% active. AID 902; further: on the % scale 0 is the no-effect control and ±100 the full control effect; nearly all actives have a fitted effect of over 55% in size
Casp1 inh: caspase-1 (human) inhibition, allosteric or competitive; P29466; Caspase-1 enzyme, Ac-WEHD-AFC fluorogenic rate; Potency, µM (top dose mostly 57.5 µM), for inactives: at the highest dose activity change, negative = inhibition, hits mostly inhibitors; 75,000 tested, 0.03% active; AID 900;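 further: plate controls were vehicle for no effect and no substrate for full effect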
Luciferase inh: firefly luciferase inhibition; P08659; purified firefly luciferase, luminescence, 8 min; Potency, µM (series often up to 57.1 µM), without a hit: at the highest dose activity change, negative = inhibition, usual class: inhibitors; 72,000 tested, 2.2% active; AID 411; further: on the % scale 0 is the no-effect control and ±100 the full control effect; nearly all actives have a fitted effect of over 40% in size
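Here, luciferase activity is measured as luminescence following an 8 min room-temperature reaction at 10 uM ATP, pH 7.2. Every library sample is titrated.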
Starred values were filed as active, the others as inactive; ? = inconclusive; . = no result shown; [ ] = remark or other dose. A selection: hits, their analogues and other compounds. The true share with any hit is near 2.5%. Unless noted, the call rests on the fitted dose curve; in most records, active means well fitted curve in the direction sought with a large enough effect; inconclusive means small, poorly fitted or top-dose-only effect, or another doubt; inactive means no such curve, though single readings can be large; an effect the other way counts as inactive or inconclusive. Potency means the concentration at half of the fitted maximal effect.

SMILES | IkB signaling | p53ts 32C kill | Caspase-7 inhib | p53ts 39C tox | Casp1 inh | Luciferase inh
C[C@]12CC[C@H]3[C@@H](CCC4=CC(=O)CC[C@@]43C)[C@@H]1CC[C@@H]2C(=O)CO | . | . | . | . | . | -1.2%[25.5 µM]
Clc1ccc(-c2nnc(-c3ccc(Br)o3)o2)c(Cl)c1 | -2.7% | -20.1% | -7.0% | -28.8% | 1.3% | -26.6%
CCn1nnc(NC(=O)c2ccc(C(C)(C)C)cc2)n1 | -1.7% | 2.51µM* | 0.4% | 5.01µM* | -3.6% | 12.6µM*
COc1ccccc1-c1ccc(NC2CCCCC2)nn1 | 9.6% | ? | 0.4% | ? | 1.8% | 12.6µM*
Cc1cccc(NC(=O)CSc2nc3ccc(NC(=O)COc4ccccc4F)cc3s2)c1 | -1.6% | ? | . | 10µM* | . | .
CC(=O)N1c2ccc(S(=O)(=O)NCC3CCC(C(=O)Nc4ccc(C)c(C)c4)CC3)cc2CC1C (configuration not stated) | ? | -0.6% | . | -11.5% | . | .
CNc1nc(N2CCc3ccccc32)ncc1F | -7.5% | ? | -1.4% | ? | -1.4% | 15.8µM*
Cc1ccc(S(=O)(=O)CCC(=O)OCC(=O)N2CC(=O)Nc3ccccc32)cc1 | -1.2% | 17.1% | 0.0% | -1.5% | 1.9% | -1.7%
O=C(CCCOc1ccc(Cl)cc1)N1CCOCC1 | -1.5% | 2.1% | -2.5% | 2.2% | -1.4% | 2.0%
c1ccc(C2[C@H]3CN(Cc4cccnc4)[C@H](c4ccccc4)C34CC2(c2cccnc2)C4)cc1 (some centres not stated) | . | 31.8% | -4.5% | ? | -4.1% | .
Cc1sc(NC(=O)c2cc(-c3ccccc3)nc3ccccc23)c(C(N)=O)c1C | . | . | . | 8.1% | . | .
O=C(NCc1ccco1)C12CC3CC(C1)CC(C(=O)NCc1ccco1)(C3)C2 | 5.0% | -8.7% | 0.0% | 11.7% | -0.7% | 0.5%
O=C(c1ccccc1F)N1CCN(Cc2cccc(Cl)c2)CC1 | 1.1% | 1.0% | 1.9% | -2.1% | -1.8% | 4.0%
Cc1ccc2c(c1)c1cccc3c1n2CCN3CCC(N)=O | -1.1% | -22.2% | -10.1% | -26.9% | ? | 10µM*
COc1ccc(-c2csc3ncnc(NCCN4CCOCC4)c23)cc1 | 0.4% | 9.4% | -0.2% | 4.0% | 0.9% | 2.2%
O=C(Nc1cccc(C(F)(F)F)c1)c1cc(-c2ccc(Cl)cc2)on1 | ? | 1.3% | . | -4.4% | . | .
Cn1c(C(=O)Nc2ccc3c(c2)OCCO3)cc2sccc21 | ? | 12.6µM* | -1.9% | 12.6µM* | -0.8% | 3.16µM*
Cc1nc(SCC(=O)O)c2oc3ccccc3c2n1 | -0.9% | -9.8% | 1.4% | -9.1% | -0.6% | -1.5%
O=C(CSc1nnnn1C1CCCC1)c1ccc2c(c1)OCCO2 | 0.8% | ? | -1.3% | -9.5% | -1.1% | 7.94µM*
CCOc1ccc2nc(N3CCCCCC3)sc2c1 | 4.8% | ? | 0.4% | -14.3% | -3.3% | 12.6µM*
COc1ccc(Cn2c(C3CC3)nc3ccc(NC(C)=O)cc3c2=O)cc1 | 2.5% | -16.1% | 1.0% | -5.1% | 2.1% | 20µM*
Cc1nonc1NC(=O)CSc1nnc(-c2ccoc2C)n1C | 1.2% | 3.5% | 0.2% | -1.8% | -0.3% | 1.5%
Oc1c(CN2CCN(c3ccccc3)CC2)cc(Br)c2cccnc12 | 8.7%[11.4 µM] | -4.0%[9.22 µM] | 0.3%[11.5 µM] | ? | -1.9%[11.5 µM] | -7.6%[11.4 µM]
CCOc1cc(C(=O)Nc2ccc(-c3nnc4n3CCCCC4)cc2)cc(OCC)c1OCC | . | -1.4% | . | . | . | .
CCOC(=O)CSc1nc(-c2ccncc2)ccc1C#N | . | . | . | . | . | 7.94µM*
SMILES | IkB signaling | p53ts 32C kill | Caspase-7 inhib | p53ts 39C tox | Casp1 inh | Luciferase inh
CCCCCS(=O)(=O)c1oc(-c2cccs2)nc1S(=O)(=O)c1ccc(C)cc1 | ? | ? | . | 3.16µM* | . | .
Cc1ccccc1-c1ccc2ncnc(NCc3cccs3)c2c1 | 2.8%[11.4 µM] | 15.7% | 15.8µM* | -12.2% | ? | 0.7%[2.29 µM]
c1ccc2cc(OCc3nc4ccccc4[nH]3)ccc2c1 | . | 10µM* | . | 12.6µM* | . | .
CC1CCCN(CCCNC(=O)c2ccc3c(c2)N(Cc2ccc(Cl)cc2)C(=O)c2ccccc2S3(=O)=O)C1 (configuration not stated) | ? | ? | . | 10µM* | . | .
Nc1cc(N)nc(SCC(=O)Nc2ccccc2)n1 | . | -4.4% | . | 27.3% | . | .
COc1cccc(CCc2ccccc2OCC[C@@H]2C[C@@H](O)CN2C)c1 | . | ? | 2.2% | 12.6µM* | 3.7% | .
O=C(NCCN1CCCCC1)c1ccc(Cn2c(SCc3ccc(F)cc3)nc3cccnc32)cc1 | ? | 7.94µM* | . | 7.94µM* | . | .
CCOC(=O)c1ccccc1NC(=O)CCNC(=O)Cn1cnc2ccccc2c1=O | 0.9% | -3.3% | -0.9% | -6.3% | 1.1% | 3.8%
O=S(=O)(Nc1cccc(-c2ccc(N3CCCCC3)nn2)c1)c1cccs1 | 1.0% | 10µM* | . | 6.31µM* | . | .
Cc1ccc(C(=O)NC2CCCCCC2)cc1N1CCCC1=O | 1.9% | 5.0% | 0.5% | 2.1% | 2.7% | 0.9%
COCCCNC(=O)c1ccc(Cn2c(SCc3ccc(F)cc3)nc3cccnc32)cc1 | . | 11.2µM* | . | . | . | .
O=C(CN1C(=O)c2ccccc2S1(=O)=O)c1ccccc1 | . | . | . | . | . | -25.8%[25.5 µM]
O=C1CC(c2ccc3c(c2)OCO3)Sc2nc3ccccc3n21 (configuration not stated) | ? | 12.6µM* | -5.6% | 12.6µM* | -9.8% | 3.98µM*
O=S(=O)(c1cccc2c(Cl)cccc12)N1CCCNCC1 | ? | -3.5% | -0.6% | 15.8µM* | -0.6% | -4.4%
O=C(O)CCSc1nnc(-c2ccc(Cl)cc2Cl)o1 | ? | 12.6µM* | . | ? | . | .
Cc1ccc(C(=O)Nc2ccccc2C(=O)OCc2cc(=O)n3nc(C(C)C)sc3n2)cc1 | 3.6% | 0.5% | . | -25.8% | . | .
CC1(C)COCN1S(=O)(=O)c1ccc(C(=O)Nc2nnc(-c3ccc(Cl)s3)o2)cc1 | 0.8% | ? | 1.6% | 7.94µM* | -0.5% | -0.2%
Cc1ccc(-c2nc3ccccc3[nH]2)cc1NC(=O)COc1ccccc1[N+](=O)[O-] | ? | 15.8µM* | . | 7.94µM* | . | .
CCCCc1ccc(-c2ccc(C)cc2O)nc1 | 16.7% | 12.6µM* | -0.8% | ? | 0.7% | 10µM*
CCc1cc2cc(C(=O)Nc3ccccc3F)sc2s1 | ? | -9.3% | -2.3% | -11.9% | -1.4% | 5.01µM*

Screens deposited in PubChem BioAssay by National Center for Advancing Translational Sciences (NCATS).
